Data published in ChEMBL document CHEMBL4513146, “CO-ADD screening of Karazin Kharkiv National University (Ukraine) compounds”.
Measured potencies and affinities stand elsewhere.

System: Klebsiella pneumoniae
Conditions: Concentration 32 ug.mL-1;; ASSAY_TEST Inhibition of Bacterial Growth; detection method Absorption (OD600); MEDIA CAMHB; plate type 384well; NBS; CORNING #3640; time 18 hr

| SMILES | Inhibition [%] |
| --- | --- |
| Cc1cc(C)cc(Oc2nccn3c(=O)n(CC(=O)Nc4cccc(Cl)c4)nc23)c1 | 0.09 |
| CCOC(=O)c1ccccc1NC(=O)Cn1nc2c(Oc3ccc(C)cc3)nccn2c1=O | -8.56 |
| Cc1ccc(CN(c2ccc(C(C)C)cc2)S(=O)(=O)c2cccn3cnnc23)cc1 | 23.96 |
| Cc1ccc(-c2ccc3nn(CC(=O)NC4CCCCC4)c(=O)n3n2)cc1C | 13.52 |
| COc1ccc(NC(=O)Cn2nc3c4cc(-c5ccc(C)cc5)nn4ccn3c2=O)c(OC)c1 | 9.2 |
| CCCn1c(=O)c2sccc2n2c(=O)n(Cc3ccc(Cl)cc3)nc12 | 4.43 |
| CC(C)c1ccc(NC(=O)Cn2nc3c(Sc4ccccc4)nccn3c2=O)cc1 | -10.24 |
| COc1ccc(CN(c2ccc(F)cc2)S(=O)(=O)c2cccn3cnnc23)cc1F | 9.98 |
| O=C(Cn1nc2c3cc(-c4ccc(F)cc4)nn3ccn2c1=O)Nc1ccccc1 | 5.09 |
| COc1cccc(NC(=O)Cn2nc3c4cc(-c5ccc(Cl)cc5)nn4ccn3c2=O)c1 | 8.34 |
| Cc1ccc(NC(=O)Cn2nc3ccc(SC(C)(C)C)nn3c2=O)cc1Cl | 12.42 |
| Cc1ccccc1Oc1nccn2c(=O)n(CC(=O)Nc3ccc(C#N)cc3)nc12 | 13.8 |
| CCOc1ccc(-n2ccn3c(SCC(=O)Nc4ccc(Cl)cc4)nnc3c2=O)cc1 | 5.78 |
| COc1ccc(-c2cc3c4nn(CC(=O)Nc5ccccc5OC)c(=O)n4ccn3n2)cc1 | 7.14 |
| COc1cccc(Oc2nccn3c(=O)n(CC(=O)Nc4cc(F)ccc4F)nc23)c1 | 3.2 |
| Cc1ccc(CNC(=O)Cn2nc3ccc(SCc4ccc(Cl)cc4)nn3c2=O)cc1 | 9.12 |
| O=C(Cn1nc2ccc(-c3ccccc3)nn2c1=O)NC1CCCCC1 | 16.29 |
| COc1cccc(NC(=O)Cn2nc3ccc(SCc4ccc(Cl)cc4)nn3c2=O)c1 | 6.69 |
| CCOC(=O)c1ccc(NC(=O)Cn2nc3ccc(-c4ccc(Cl)cc4)nn3c2=O)cc1 | 8.58 |
| CCOc1ccccc1NC(=O)Cn1nc2c(N3CCN(c4ccccc4C)CC3)nccn2c1=O | -9.36 |
| O=c1n(Cc2cccc(C(F)(F)F)c2)nc2c(S(=O)(=O)N3CCCCCC3)cccn12 | 7.16 |
| CCOc1ccc(-n2ccn3c(SCC(=O)Nc4cc(F)ccc4F)nnc3c2=O)cc1 | 6.4 |
| COc1cccc(CN(c2ccc(C)c(F)c2)S(=O)(=O)c2ccc3nncn3c2)c1 | 1.02 |
| Cc1ccc(NC(=O)Cn2nc3cc(C)nc(Nc4ccc(F)cc4)n3c2=O)cc1 | 11.23 |
| COc1ccc(-c2cc3c4nn(CC(=O)Nc5cc(C)ccc5C)c(=O)n4ccn3n2)cc1 | 11.61 |
| COc1cccc(NC(=O)Cn2nc3ccc(-c4ccc(Cl)cc4)nn3c2=O)c1 | 5.27 |

System: Candida albicans
Conditions: Concentration 32 ug.mL-1; ASSAY_TEST Inhibition of Fungal Growth; detection method Absorption (OD530)

| SMILES | Inhibition [%] |
| --- | --- |
| COC(=O)c1ccc(CN(c2ccc(F)cc2)S(=O)(=O)c2cccn3c(C)nnc23)o1 | 3.23 |
| Cc1ccccc1Oc1nccn2c(=O)n(CC(=O)Nc3ccc(C(C)C)cc3)nc12 | 37.73 |
| CC(C)c1nnc2c(SCC(=O)Nc3ccc(Cl)cc3C(F)(F)F)nc3ccccc3n12 | 3.28 |
| C=Cc1ccc(CN(c2cccc(Cl)c2)S(=O)(=O)c2cccn3c(C)nnc23)cc1 | 1.33 |
| COc1ccc2[nH]cc(C(=O)CSc3nnc4c(=O)n(-c5cccc(Cl)c5C)ccn34)c2c1 | 2.95 |
| CC(C)CCn1c(=O)c2ccccc2n2c(=O)n(CC#N)nc12 | 2.65 |
| Cc1ccccc1Nc1cc(C)n2c(=O)n(CCOc3ccc(F)cc3)nc2n1 | -1.22 |
| Cc1cc2nn(CC(=O)NC3CCCCC3)c(=O)n2c(Nc2ccc(F)c(C)c2)n1 | 3.39 |
| Cc1cc(Nc2ccc(F)cc2)nc2nn(CCc3ccccc3)c(=O)n12 | 1.44 |
| CCOc1ccc(-n2ccn3c(SCC(=O)c4ccc(F)cc4)nnc3c2=O)cc1 | 2.02 |
| CCOC(=O)c1ccccc1NC(=O)Cn1nc2c(Sc3ccccc3)nccn2c1=O | -1.59 |
| O=c1n(Cc2cccc(C(F)(F)F)c2)nc2c(S(=O)(=O)N3CCCCC3)cccn12 | 1.28 |
| COc1ccc(-c2cc3c4nn(CC(=O)Nc5cccc(OC)c5)c(=O)n4ccn3n2)cc1 | 17.22 |
| CC(=O)c1ccc(NC(=O)Cn2nc3ccc(-c4ccc(C)cc4)nn3c2=O)cc1 | 4.12 |
| Cc1cc(C)cc(Oc2nccn3c(=O)n(CC(=O)Nc4cccc(Cl)c4)nc23)c1 | 0.52 |
| CCOC(=O)c1ccccc1NC(=O)Cn1nc2c(Oc3ccc(C)cc3)nccn2c1=O | 4.6 |
| Cc1ccc(CN(c2ccc(C(C)C)cc2)S(=O)(=O)c2cccn3cnnc23)cc1 | 3.57 |
| Cc1ccc(-c2ccc3nn(CC(=O)NC4CCCCC4)c(=O)n3n2)cc1C | 3.29 |
| COc1ccc(NC(=O)Cn2nc3c4cc(-c5ccc(C)cc5)nn4ccn3c2=O)c(OC)c1 | 7.88 |
| CCCn1c(=O)c2sccc2n2c(=O)n(Cc3ccc(Cl)cc3)nc12 | 0.41 |

| SMILES | Inhibition [%] |
| --- | --- |
| CC(C)c1ccc(NC(=O)Cn2nc3c(Sc4ccccc4)nccn3c2=O)cc1 | 23.16 |
| COc1ccc(CN(c2ccc(F)cc2)S(=O)(=O)c2cccn3cnnc23)cc1F | 3.76 |
| O=C(Cn1nc2c3cc(-c4ccc(F)cc4)nn3ccn2c1=O)Nc1ccccc1 | 9.56 |
| COc1cccc(NC(=O)Cn2nc3c4cc(-c5ccc(Cl)cc5)nn4ccn3c2=O)c1 | 4.47 |
| Cc1ccc(NC(=O)Cn2nc3ccc(SC(C)(C)C)nn3c2=O)cc1Cl | 1.72 |
| Cc1ccccc1Oc1nccn2c(=O)n(CC(=O)Nc3ccc(C#N)cc3)nc12 | -1.85 |
| CCOc1ccc(-n2ccn3c(SCC(=O)Nc4ccc(Cl)cc4)nnc3c2=O)cc1 | 3.69 |
| COc1ccc(-c2cc3c4nn(CC(=O)Nc5ccccc5OC)c(=O)n4ccn3n2)cc1 | 0.94 |
| COc1cccc(Oc2nccn3c(=O)n(CC(=O)Nc4cc(F)ccc4F)nc23)c1 | 5.06 |
| Cc1ccc(CNC(=O)Cn2nc3ccc(SCc4ccc(Cl)cc4)nn3c2=O)cc1 | 20.24 |
| O=C(Cn1nc2ccc(-c3ccccc3)nn2c1=O)NC1CCCCC1 | 0.48 |
| COc1cccc(NC(=O)Cn2nc3ccc(SCc4ccc(Cl)cc4)nn3c2=O)c1 | 11.57 |
| CCOC(=O)c1ccc(NC(=O)Cn2nc3ccc(-c4ccc(Cl)cc4)nn3c2=O)cc1 | -0.49 |
| CCOc1ccccc1NC(=O)Cn1nc2c(N3CCN(c4ccccc4C)CC3)nccn2c1=O | 21.63 |
| O=c1n(Cc2cccc(C(F)(F)F)c2)nc2c(S(=O)(=O)N3CCCCCC3)cccn12 | 2.16 |
| CCOc1ccc(-n2ccn3c(SCC(=O)Nc4cc(F)ccc4F)nnc3c2=O)cc1 | 2.5 |
| COc1cccc(CN(c2ccc(C)c(F)c2)S(=O)(=O)c2ccc3nncn3c2)c1 | -0.35 |
| Cc1ccc(NC(=O)Cn2nc3cc(C)nc(Nc4ccc(F)cc4)n3c2=O)cc1 | 3.22 |
| COc1ccc(-c2cc3c4nn(CC(=O)Nc5cc(C)ccc5C)c(=O)n4ccn3n2)cc1 | 0.97 |
| COc1cccc(NC(=O)Cn2nc3ccc(-c4ccc(Cl)cc4)nn3c2=O)c1 | 2.11 |
